Bioassay records deposited in PubChem BioAssay by several laboratories.
In the library only some 1.9% were active in any assay of this set; here they are far more common.
dFosB act-1 – enhances mouse delta FosB homodimer DNA binding | purified delta FosB, TAMRA-CDK5 oligo fluorescence polarization; percent of positive-control signal above neutral wells | activation, % at 25 µM | hit rate 0.99% among 340,000 | AID 493131;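 active means mean activation above about 17%, with every replicate also reaching it, limit read from the data, passing the limit was not always enough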
Target sequence (P13346 whole entry, looked up): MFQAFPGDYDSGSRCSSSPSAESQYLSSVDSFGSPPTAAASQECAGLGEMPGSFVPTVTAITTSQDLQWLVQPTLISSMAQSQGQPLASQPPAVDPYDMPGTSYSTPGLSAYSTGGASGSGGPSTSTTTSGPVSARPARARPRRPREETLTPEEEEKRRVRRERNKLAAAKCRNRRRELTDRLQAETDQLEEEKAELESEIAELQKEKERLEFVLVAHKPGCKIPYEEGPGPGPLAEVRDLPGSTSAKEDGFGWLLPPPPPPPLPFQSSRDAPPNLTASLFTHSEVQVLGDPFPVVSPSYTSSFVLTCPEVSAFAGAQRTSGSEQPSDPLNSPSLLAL
14-3-3 Bad inh – disrupts binding of bovine 14-3-3 zeta to phospho-Bad peptide | P63103 | TR-FRET 14-3-3zeta/Dy647-pBad peptide displacement, 1 h | inhibition, % at 21.7 µM | hit rate 0.71% among 220,000 | AID 781;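 active means inhibition above about 70%, limit read from the data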;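 further: 0% = full 14-3-3 plus peptide FRET controls and 100% = background without 14-3-3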
Target sequence (P63103 whole entry, looked up): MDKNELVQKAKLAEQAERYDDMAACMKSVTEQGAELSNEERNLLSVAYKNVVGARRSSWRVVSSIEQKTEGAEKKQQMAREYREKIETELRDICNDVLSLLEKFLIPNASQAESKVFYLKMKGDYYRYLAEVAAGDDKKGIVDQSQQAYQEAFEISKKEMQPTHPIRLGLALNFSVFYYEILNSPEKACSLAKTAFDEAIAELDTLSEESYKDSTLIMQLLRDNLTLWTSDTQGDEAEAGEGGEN
Efa HMGR inh – blocks class II HMG-CoA reductase of Enterococcus faecalis | purified E. faecalis HMGR, NADPH absorbance 340 nm kinetic | inhibition, % at 10 µM | hit rate 0.41% among 190,000 | AID 1066;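 active means inhibition above a set limit, the median over all tested compounds plus 3 SD, cut at about 9.5% in these data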;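 further: enzyme runs in reverse so mevalonate oxidation gives rising NADPH absorbance; 0% = complete reaction with DMSO and 100% = background rate lacking mevalonate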
p47phox inh – inhibitors of human p47phox binding | AID 1274 | hit rate 0.53% among 220,000 | inhibition, % at 24.7 µM | P14598 | p47phox/p22phox peptide binding, fluorescence polarization, 2 h;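 active means inhibition above about 30%, limit read from the data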;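 further: 0% = p47phox with labelled peptide and 100% = labelled peptide alone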
dFosB act-2 – delta FosB (mouse) homodimer activation | shares compounds with dFosB act-1 | purified delta FosB, TAMRA-CDK5 oligo fluorescence polarization; normalised: neutral wells 0, positive control 100 | activation, % at 24.9 µM | 2,400 tested, under 10 active | AID 588690;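 active means highest replicate activation at or above 34% and every replicate reaching that threshold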;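 further: higher polarization means more probe DNA bound by delta FosB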
The depositor's hits bear a star; · = no result given; ! = not confirmed by another sample.

SMILES	dFosB act-1	14-3-3 Bad inh	Efa HMGR inh	p47phox inh	dFosB act-2
CC1(C)Cc2cccc(OCC(=O)OCC(=O)NCc3ccc(F)cc3)c2O1	-5	·	·	·	·
O=C(NC(=S)Nc1ccc2oc(=O)ccc2c1)c1cccc(F)c1	1	·	·	·	·
Cc1cccc(N2C(=O)c3ccc(C(=O)Nc4ccccn4)cc3C2=O)c1	62*	·	·	·	5
COc1ccc(N(C(=O)c2snc(C(N)=O)c2N)C(C(=O)NC2CCCCC2)c2ccc(F)cc2)c(OC)c1 (stereo not drawn)	40*	·	·	·	0
CC(C)CC(=O)NN(C)c1nc(-c2ccccc2)nnc1C(F)(F)F	3	7	-2	-4	·
CCOC(=O)c1sc2nc(C)[nH]c(=S)c2c1C	21*	-15	-2	-43	3
COc1cc2c3nnc(-c4ccc(F)cc4)c-3cn(Cc3ccc(F)cc3)c2cc1OC	37*	-6	-11	-68	-9
O=C(NCC(c1ccco1)N1CCc2ccccc2C1)c1ccc(Cl)c([N+](=O)[O-])c1 (stereo not drawn)	2	·	·	·	·
CCOc1ccc(-n2c([S-])c(C(=O)Nc3ccc(S(=O)(=O)N4CCOCC4)cc3)[n+]3cc(C(N)=O)ccc23)cc1	20*	-22	·	-66	2
CCOC(=O)c1c(C)n(OCc2ccccc2)c2ccc3c(no[n+]3[O-])c12	0	11	7	6	·
COc1cc2ccccc2cc1C(=O)N(CCN(C)C)c1nc2ccc(Br)cc2s1	44*	·	·	·	5
c1ccc(Oc2cccc(OCCCn3cncn3)c2)cc1	-1	-13	-8	-8	·
Cc1ccc(-c2cc3c(N=O)c4ccccc4c-3n[nH]2)cc1	32*	22	0	4	2
O=C(COc1ccc2ccccc2c1Br)Nc1ncn[nH]1	25*	1	-5	-9	6
COc1ccc(NC(=O)c2cc(-c3ccc4c(c3)OCO4)on2)cc1OC	33*	·	·	·	2
O=C(OCc1ccc2c(c1)OCO2)c1ccc(S(=O)(=O)N2CCCCC2)cc1	35*	-6	2	5	-5
Cc1cc2[nH]c3c4ccccc4nc(C)c3c2cc1C	-138	·	·	·	·
CN(C(=O)CSc1nc2ccccc2c(=O)n1-c1ccc(F)cc1F)C1CCS(=O)(=O)C1 (stereo not drawn)	-15	·	·	·	·
O=C(NNC(=O)c1sc2cccc(Cl)c2c1Cl)Nc1ccccc1	76*	6	1	15	0
Cc1cc(C)c(NC(=O)CSCc2nc3sc(C)c(C)c3c(=O)[nH]2)c(Cl)c1	32*	·	·	·	1
Cc1cccc(NC(=O)CSc2nc3ccccc3c3nc(CCc4c(C)n[nH]c4C)nn23)c1	44*	17	-6	0	-9
CC(=O)c1ccc(N(C(=O)c2csnn2)C(C(=O)NC2CCCC2)c2ccccc2)cc1 (stereo not drawn)	-16	·	·	·	·
Cc1sc2nc(CN3CCCC3)nc(N3CCN(S(=O)(=O)c4cccc(F)c4)CC3)c2c1C	44*	·	·	·	5
S=c1[nH]nc(-c2cc(-c3ccccc3)n[nH]2)n1/N=C/C=C/c1ccccc1	41*	3	·	-27	0
O=C(O)c1cccc(-n2cccc2C=C2C(=O)c3ccccc3C2=O)c1	-18	1	-4	-53	·
SMILES	dFosB act-1	14-3-3 Bad inh	Efa HMGR inh	p47phox inh	dFosB act-2
C/C(=N\NC(=O)COc1ccccc1[N+](=O)[O-])c1cccc(NC(=O)c2ccncc2)c1	21*	·	·	·	3
NC(=O)CC(NC(=O)Cc1ccc(Br)cc1)c1ccc(NCc2ccc(F)c(F)c2)c([N+](=O)[O-])c1 (stereo not drawn)	52*	7	·	-11	-4
O=C1NCCCC2c3c(cc(Br)c(O)c3Br)OC12N1CCOCC1 (stereo not drawn)	0	1	-2	-9	·
CCOC(=O)CSc1ncnc2c1cnn2-c1ccc(C)cc1	-4	-10	-1	0	·
COc1ccc(OC)c(-c2cc(C(=O)Nc3ccc(F)cc3F)no2)c1	33*	88*	-2	24	6
O=C(O)Cc1cn(Cc2ccc(F)cc2)c2ccccc12	-5	-14	4	5	·
CC(=O)c1cc(-c2ccccc2)n(CC(=O)NC2CCCC2)c1C	-6	-10	3	-13	·
Cc1cccc(SCc2noc(C(=O)NCC3CCCO3)c2C(=O)O)c1 (stereo not drawn)	-3	34	-1	-20	·
Cc1occc1-c1nnc(SCC(=O)NCCc2ccccc2)n1C(C)c1ccccc1 (stereo not drawn)	-9	10	-1	-1	·
CC(NC(=O)C(c1ccccc1)c1ccccc1)c1ccc(S(N)(=O)=O)cc1 (stereo not drawn)	-1	·	·	·	·
O=C1c2sc3nc4c(c(=O)n3c2C(=O)N1c1ccccc1)CCC4	-2	8	-2	-4	·
COc1ccc(-n2nc(C(=O)NCC(=O)NCc3cccc(F)c3)c3ccccc3c2=O)cc1Cl	26*	·	·	·	4
N#C/C(=C\c1cc2ccccc2nc1N1CCOCC1)C(=O)Nc1ccc(N2CCOCC2)cc1	-9	2	-6	-10	·
COc1ccc(C(=O)C2C(c3ccc(-c4ccccc4[N+](=O)[O-])o3)NC(=O)NC2(O)C(F)(F)F)cc1 (stereo not drawn)	0	4	-9	2	·
COc1cc(NC(C)=O)ccc1-c1cc2ccccc2oc1=O	-10	12	-1	11	·
COc1ccc(CNC(=O)CN2C(=O)NC(C)(c3ccc(Cl)cc3)C2=O)cc1 (stereo not drawn)	-8	·	·	·	·
Cc1cc(=O)oc2cc(OCC(=O)Nc3nccs3)ccc12	-2	·	·	·	·
COc1cc(NC(=O)c2ccco2)c(C(=O)OCC(=O)c2c[nH]c3ccccc23)cc1OC	39*	-13	-2	-28	7
COC(=O)c1sccc1NC(=O)c1cnc2cc(C)nn2c1C	8	-5	-3	7	·
O=C(CCn1c(=S)[nH]c2ccccc2c1=O)Nc1cccc(Cl)c1	47*	·	·	·	3
COc1cc(NC(=O)C2CCCN(S(=O)(=O)c3ccc4[nH]c(=O)ccc4c3)C2)cc(OC)c1 (stereo not drawn)	52*	·	·	·	2
Nc1nc(SCc2ccc(Br)cc2)[nH]c(=O)c1-c1ccccc1	3	4	-4	-4	·
O=C(COC(=O)/C=C/c1cccc(Cl)c1)Nc1ccc2[nH]c(=O)[nH]c2c1	27*	·	·	·	0
O=C(COC(=O)/C=C/c1ccc([N+](=O)[O-])cc1)Nc1ccc(F)cc1	19*	·	·	·	5
COCCN(C(=O)COC(=O)/C=C/c1ccc(SC)cc1)c1c(N)n(Cc2ccccc2)c(=O)[nH]c1=O	21*	·	·	·	1
CCOc1ccc(-c2ccc(C=O)o2)c([N+](=O)[O-])c1	-1	0	-3	0	·
CN(C)CCN(C(=O)CCS(=O)(=O)c1ccccc1)c1nc2c(F)cccc2s1	-5	·	·	·	·
O=C(Nc1cc(Cl)ccc1-n1cncn1)c1ccc(Br)o1	36*	·	·	·	1
COc1cccc(CC(=O)n2nc(N)c3cc4ccc(OC)cc4nc32)c1	32*	11	0	5	5
COc1ccc(CCNC(=O)c2ccccc2)cc1	-10	·	·	·	·
